Compound activity deposited in PubChem by National Center for Advancing Translational Sciences (NCATS).
SW480 rereplic: induces DNA re-replication in SW480 colon adenocarcinoma cells; SW480 DNA re-replication, Hoechst DNA content imaging, 48 h; Potency, µM (top dose mostly 46.1 µM), hits mostly activators; actives 1.8% (n = 340,000); AID 624297; also: nearly all actives have a fitted effect of over 55% in size
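Per well, 250 cells were exposed to pinned compound for 48 hr. Nuclear DNA was visualised with Hoechst (40 min, 37 C) and total object intensity recorded by fluorescence scanning.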
Gal4-VP16 FLuc: inhibits Gal4-VP16 luciferase reporter, ROR gamma counter-screen | Drosophila S2 Gal4-VP16 UAS-luciferase, luminescence, 20 h | Potency, µM (doses to about 53.6 µM), most hits filed as inhibitors | actives 3.5% (n = 310,000);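 also: Gal4-VP16 expression switched on by copper sulfate through the metallothionein promoter; nearly all actives have a fitted effect of over 50% in size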
MCF10A rereplic: DNA re-replication induction in MCF 10a cells | MCF 10A DNA re-replication, Hoechst nuclear intensity, 48 h | Potency, µM (series often up to 46.1 µM), hits mostly activators | actives 2.9% (n = 350,000) | AID 624296; also: nearly all actives have a fitted effect of over 50% in size
RORg inh: blocks mouse ROR gamma transcriptional activity. Drosophila S2 Gal4-RORgamma UAS-luciferase reporter, 20 h. Potency, µM (titrated, usually from 53.6 µM), most hits filed as inhibitors. actives 5.4% (n = 310,000). AID 2551; also: nearly all actives have a fitted effect of over 60% in size
Target sequence (P51450 whole entry, looked up, the tested form may be a part): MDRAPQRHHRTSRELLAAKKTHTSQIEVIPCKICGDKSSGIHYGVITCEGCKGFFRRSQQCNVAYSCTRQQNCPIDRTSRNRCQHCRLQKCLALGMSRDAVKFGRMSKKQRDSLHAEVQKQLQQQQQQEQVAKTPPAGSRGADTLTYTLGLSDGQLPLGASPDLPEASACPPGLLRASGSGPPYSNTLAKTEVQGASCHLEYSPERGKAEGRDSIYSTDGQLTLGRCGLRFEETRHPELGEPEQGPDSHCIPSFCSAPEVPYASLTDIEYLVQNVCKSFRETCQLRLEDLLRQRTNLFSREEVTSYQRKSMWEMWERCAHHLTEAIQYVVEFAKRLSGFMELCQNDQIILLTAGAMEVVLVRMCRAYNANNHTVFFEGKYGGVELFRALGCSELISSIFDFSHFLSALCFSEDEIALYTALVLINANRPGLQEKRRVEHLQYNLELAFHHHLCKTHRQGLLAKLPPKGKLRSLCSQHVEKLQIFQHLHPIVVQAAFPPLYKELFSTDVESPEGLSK
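Luciferase reporter read in Schneider cells carrying Gal4-RORγ (mouse) and UAS-Photinus luciferase; cells given compound 1 h before 700 uM copper sulfate induction, then incubated 20 h at ambient temperature.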
ELG1 repair inh: ELG1-dependent DNA repair inhibition; actives 2.3% (n = 330,000); AID 504467; HEK293T ELG1-luciferase reporter, luminescence, 16 h; DNA damage induced by 5-fluorouridine; Potency, µM (series often up to 46.1 µM), actives largely listed as inhibitors; also: nearly all actives have a fitted effect of over 55% in size
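Overnight (16 hr) co-exposure of 2,000 cells/well to 5-fluorouridine and compound at 37 °C preceded detection. Luciferase was quantified via ONE-Glo luminescence; loss of signal denotes inhibition.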
Large screens that a line does not name were inactive. This is a sample that favours compounds with a hit; in the whole collection about 10% have one here. Calls follow the shape of the dose curve; as a rule, active = well fitted curve in the direction sought with a large enough effect; inconclusive = small, poorly fitted or top-dose-only effect, or another doubt; inactive = no such curve, though single readings can be large; an effect the other way counts as inactive or inconclusive.

CNC[C@H]1Oc2c(NS(=O)(=O)c3ccc(OC)cc3)cccc2C(=O)N([C@H](C)CO)C[C@H]1C	ELG1 repair inh inconclusive (no result: Gal4-VP16 FLuc, RORg inh)
CSc1ccc(C(=O)N2CCC(CCC(=O)NC3CC3)CC2)cc1	ELG1 repair inh inconclusive
Cc1ccc(OCCN2CCN(c3nc(NCc4ccco4)c4ccccc4n3)CC2)cc1	SW480 rereplic inconclusive, MCF10A rereplic 14.6µM
O=C(CN1CCOCC1)NN1CC(=O)N(c2ccc(Cl)cc2)CC1=O	none
CCn1c(COc2ccc(C)cc2)nnc1SCc1nc2ccccc2[nH]1	Gal4-VP16 FLuc inconclusive, RORg inh 13µM, ELG1 repair inh inconclusive
O=C(N/N=C/c1cccnc1)c1cc(-c2ccc(Cl)cc2)nc2ccccc12	MCF10A rereplic inconclusive (no result: Gal4-VP16 FLuc, RORg inh, ELG1 repair inh)
O=C(c1ccc2ncsc2c1)N1CCN(c2ccccc2Cl)CC1	ELG1 repair inh inconclusive
CC(C)c1ccc(/C=N/n2c(-c3ccccc3)n[nH]c2=S)cc1	Gal4-VP16 FLuc 3.2µM, RORg inh 4µM
COc1ccccc1/C=N/NC(=O)c1cc2c(OC)c(OC)ccc2[nH]1	SW480 rereplic inconclusive, MCF10A rereplic inconclusive
CC(C)(C)c1ccc(C(=O)C2CCCN(C(=O)c3ccccn3)C2)cc1 (centres undefined)	SW480 rereplic inconclusive, Gal4-VP16 FLuc 14µM
CCN(CC)c1ccc(S(=O)(=O)N2CCOCC2)cc1NC(=O)c1cc(=O)c2ccccc2o1	none
CCc1cc(C(=O)N/N=C/c2ccc(O)cc2)c2ccccc2n1	SW480 rereplic inconclusive, MCF10A rereplic 23µM
CCOC(=O)N1CCN(S(=O)(=O)c2ccc(C(=O)Nc3nnc(C)o3)cc2)CC1	Gal4-VP16 FLuc inconclusive, RORg inh inconclusive
N=c1c(C(=O)NC2CCCC2)cc2c(=O)n3ccccc3nc2n1Cc1ccccc1	SW480 rereplic inconclusive, MCF10A rereplic inconclusive, ELG1 repair inh inconclusive
COc1ccc(/C=N/n2cncn2)cc1Cn1nc(C)c([N+](=O)[O-])c1C	ELG1 repair inh inconclusive
Cn1c(SC(C(=O)Nc2ccc(F)cc2)c2ccccc2)nc2ccccc21 (centres undefined)	SW480 rereplic inconclusive, Gal4-VP16 FLuc inconclusive, RORg inh 11.2µM, ELG1 repair inh inconclusive
CCN(CC)C(=O)c1ccc2nc(-c3ccccc3)c(-c3ccccc3)nc2c1	ELG1 repair inh inconclusive
Cc1nonc1OCCN1CCN(c2ccc([N+](=O)[O-])cc2)CC1	ELG1 repair inh 21µM
COc1cccc(C2c3[nH]c4ccccc4c3C[C@H]3C(=O)N(C4CCN(Cc5ccccc5)CC4)CC(=O)N23)c1 (some centres undefined)	SW480 rereplic inconclusive, ELG1 repair inh inconclusive
CC(=O)N(Cc1c(C)nn(-c2ccccc2)c1Cl)c1ccc(Cl)cc1	none
Cc1ccn2c(NC(=O)c3ccccc3)c(-c3cccs3)nc2c1	none
Cc1ccc(-n2c(C)cc(/C=N/NC(=O)CC3(C)OCCO3)c2C)c(C)c1	none
COc1ccc(-c2coc3ccc(OC4OC(COC(C)=O)C(OC(C)=O)C(OC(C)=O)C4OC(C)=O)c(OC(C)=O)c3c2=O)cc1 (centres undefined)	none (no result: SW480 rereplic, MCF10A rereplic, ELG1 repair inh)
Brc1cc2c(cc1C1Nc3ccccc3C3C=CCC31)OCO2 (centres undefined)	SW480 rereplic 16µM, MCF10A rereplic inconclusive
N#C/C(=C\c1c(N2CCOCC2)nc2ccccn2c1=O)C(=O)NC1CCS(=O)(=O)C1 (centres undefined)	SW480 rereplic inconclusive, MCF10A rereplic 5.8µM, ELG1 repair inh inconclusive
COc1ccc(C(=O)OC/C(O)=C(\C#N)c2nc3ccccc3[nH]2)cc1S(=O)(=O)N1CCOCC1	RORg inh 13µM
O=C(COc1coc(CN2CCCc3ccccc32)cc1=O)Nc1cccc([N+](=O)[O-])c1	none (no result: Gal4-VP16 FLuc, RORg inh)
Cc1cc(NCc2ccccc2)nc(-c2ccccc2O)n1	MCF10A rereplic inconclusive, RORg inh inconclusive
O=C(NC(=S)NCCN1CCOCC1)c1cccc(Cl)c1	Gal4-VP16 FLuc inconclusive, RORg inh 11µM
O=C(NC1CCN(C(=O)Nc2ccccc2Cl)CC1)c1cccc(F)c1	none
Cc1ccccc1Nc1nc(Nc2ccccc2C)nc(SC2=NCCS2)n1	Gal4-VP16 FLuc 7.08µM, RORg inh 6.31µM, ELG1 repair inh inconclusive
COc1cccc(-c2nnc(NC(=O)C3CCCCC3)o2)c1	Gal4-VP16 FLuc 11µM, RORg inh 3.5µM, ELG1 repair inh inconclusive
CN(C)C(=O)c1ccc(-c2cncnc2-n2ccnc2)cc1	none (no result: SW480 rereplic, MCF10A rereplic, ELG1 repair inh)
N#Cc1ccc(-c2ccccc2)nc1SCC(=O)c1cccc(Cl)c1	Gal4-VP16 FLuc inconclusive, MCF10A rereplic 14µM, RORg inh inconclusive
O=C(N=Nc1c(O)n(Cc2ccccc2)c2ccccc12)c1ccc(O)cc1	RORg inh inconclusive, ELG1 repair inh inconclusive
Cc1ccc(S(=O)(=O)NCC2CCC(C(=O)N3CCN(C)CC3)CC2)cc1 (centres undefined)	SW480 rereplic inconclusive, MCF10A rereplic 18µM
Cc1cc(N/N=C2\CC(C)CC(C)(C)C2)nc2ccccc12 (centres undefined)	RORg inh 13µM
CCN1CCN(CC(=O)Nc2cc(S(=O)(=O)N(CC)c3ccccc3)ccc2Cl)CC1	SW480 rereplic inconclusive, MCF10A rereplic 21µM (no result: Gal4-VP16 FLuc, RORg inh)
Cc1[nH]n(-c2ccccc2)c(=O)c1/C=N/N1C(=O)c2cccc3cccc(c23)C1=O	SW480 rereplic inconclusive, Gal4-VP16 FLuc inconclusive, RORg inh 7.1µM, ELG1 repair inh inconclusive
Cc1ccsc1/C=C1\CCC(C2CCCC2)C1=O (centres undefined)	RORg inh inconclusive, ELG1 repair inh inconclusive
S=C(Nc1cccc2ccccc12)NC1CCCCC1	Gal4-VP16 FLuc 10µM, MCF10A rereplic inconclusive, RORg inh 2µM, ELG1 repair inh inconclusive
COc1cc(CN2CCNC(=O)C2CC(=O)N(Cc2nccn2C)C(C)C)cc(OC)c1 (centres undefined)	none
COc1cc([N+](=O)[O-])cc(/C=N/NC(=O)c2ccc(NC(=O)c3ccc(C)cc3)cc2)c1O	SW480 rereplic inconclusive, RORg inh inconclusive, ELG1 repair inh inconclusive
C/C(=N\NC(=S)Nc1ccccc1C)c1cc2ccccc2o1	Gal4-VP16 FLuc 7.1µM, MCF10A rereplic inconclusive, RORg inh 1.3µM, ELG1 repair inh inconclusive
Cc1[nH]n(C(N)=S)c(=O)c1N=Nc1ccc(S(=O)(=O)N2CCCC2)cc1	Gal4-VP16 FLuc 1.3µM, RORg inh 0.28µM, ELG1 repair inh inconclusive
CCCCN(C(=O)CSCc1c(C)noc1C)c1c(N)n(CCCC)c(=O)[nH]c1=O	none (no result: Gal4-VP16 FLuc, RORg inh)
CCn1nnc(NC(=S)NC(=O)c2ccc(-c3cccc(Cl)c3)o2)n1	SW480 rereplic inconclusive, Gal4-VP16 FLuc 2.82µM, RORg inh 0.282µM
Cc1ccc(-c2c[n+](CC(=O)OCc3ccccc3)c3n2CCC3)cc1	SW480 rereplic 9.2µM, MCF10A rereplic inconclusive
CN1CCN(c2ccc(NC(=S)NC(=O)c3cccc4c(Cl)cccc34)cc2)CC1	SW480 rereplic 21µM, MCF10A rereplic inconclusive, RORg inh inconclusive
CCOC(=O)c1csc(NC(=O)c2ccc(S(=O)(=O)N(C)C)cc2)n1	ELG1 repair inh 7.3µM
Cc1ccc([N+](=O)[O-])cc1NC(=S)NCCc1ccccc1	Gal4-VP16 FLuc inconclusive, RORg inh 13µM
CCC1(C)Cc2nc3[nH]c(=S)n(-c4ccccc4)c(=O)c3cc2CO1 (centres undefined)	SW480 rereplic inconclusive, Gal4-VP16 FLuc inconclusive, RORg inh 2.8µM
CC(C)COC(=O)Nc1nnc(SCCOc2ccccc2)s1	MCF10A rereplic inconclusive
Cc1ccc(NC(=S)NCCc2ccccc2)c(C)c1	SW480 rereplic inconclusive, Gal4-VP16 FLuc 3.5µM, RORg inh 2µM
O=C(Nc1cccc2nsnc12)c1ccc(-c2cccc(Cl)c2)o1	Gal4-VP16 FLuc inconclusive, MCF10A rereplic 5.8µM, RORg inh inconclusive, ELG1 repair inh inconclusive
Fc1ccc(-n2c(-c3ccco3)n[nH]c2=S)cc1	Gal4-VP16 FLuc inconclusive, RORg inh inconclusive
Cn1c(=O)c2c(nc(SCC(=O)O)n2Cc2cc3c(cc2Cl)OCO3)n(C)c1=O	none
